# In the library only some 3.1% were active in any assay of this set; here they are far more common.
# VDR inh – Inhibitors of the vitamin D receptor (VDR): qHTS; Vitamin D3 receptor (Homo sapiens), P11473; actives 0.93% (n = 400,000); Potency, µM, inactives show max response, negative = inhibition, most hits filed as inhibitors; VDR-SRC2-3 peptide fluorescence polarization, 2 h; further: on the % scale 0 is the no-effect control and ±100 the full control effect
#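 After 23 nl compound addition and a short centrifugation, plates sat for 2 hours at ambient temperature; polarization of fluorescence then indicated loss of VDR binding to peptide SRC2-3.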
# PLK1 PBD inh – qHTS for Inhibitors of PLK1-PDB (polo-like kinase 1 - polo-box domain): Primary Screen | Serine/threonine-protein kinase PLK1 (Homo sapiens), P53350 | Plk1 PBD binding of FITC phosphopeptide, fluorescence polarization | Potency, µM, inactives show max response, negative = inhibition, hits mostly inhibitors | actives 2.8% (n = 360,000) | AID 720504, 2013; further: series mostly up to about 57 µM; on the % scale 0 is the no-effect control and ±100 the full control effect; nearly all actives have a fitted effect of over 65% in size
# ASM inhibitor – Inhibitors of Secretory Acid Sphingomyelinase (S-ASM): qHTS; placental ASM, HMU-PC fluorogenic substrate, 60 min; actives 0.006% (n = 340,000); Sphingomyelin phosphodiesterase (Homo sapiens), P17405; Potency, µM (top dose mostly 57.5 µM), without a hit: at the highest dose activity change, negative = inhibition, actives largely listed as inhibitors
#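 Fluorescence read-out (Ex 386 nm, Em 447 nm) after stopping the reaction at pH 10. Enzyme: ASM from human placenta; substrate HMU-PC0, 9 uM final; 60 min, 37 °C. Compound preincubation 10 min, ambient temperature.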
# Pin1 inhibitor – qHTS Assay to Find Inhibitors of Pin1; actives 0.009% (n = 390,000); Potency, µM (doses to about 115 µM), without a hit: at the highest dose activity, negative = inhibition, usual class: inhibitors; Peptidyl-prolyl cis-trans isomerase NIMA-interacting 1 (Homo sapiens), Q13526; AID 504891, 2011; Pin1 FP peptide displacement, HiFluor488, 10 min; active means well fitted inhibition curve with a large enough effect in the polarisation, with a control signal flat, not every such curve was filed as active; inconclusive means small, poorly fitted or top-dose-only effect, or effect the other way, or a change in a side signal; inactive means no such curve, though single readings can be large or run the other way; the % refers to the polarisation; further: on the % scale 0 is the no-effect control and ±100 the full control effect
# Target sequence (Q13526 whole entry, looked up): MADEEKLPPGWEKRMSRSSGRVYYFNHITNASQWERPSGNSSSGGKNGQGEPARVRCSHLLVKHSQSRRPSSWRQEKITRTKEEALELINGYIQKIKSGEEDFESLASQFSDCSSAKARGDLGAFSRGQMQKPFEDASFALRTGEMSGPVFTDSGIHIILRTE
# Tb PFK block – qHTS Assay to Find Inhibitors of T. brucei phosphofructokinase; Potency, µM (top dose mostly 57.5 µM), for inactives: top-dose activity, negative = inhibition, usual class: inhibitors; actives 0.17% (n = 330,000); T. brucei PFK, ADP-Glo luminescence; ATP-dependent 6-phosphofructokinase (Trypanosoma brucei brucei), O15648;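 further: 0% = uninhibited 1x PFK enzyme wells and -100% = no-enzyme wells; nearly all actives have a fitted effect of over 60% in size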
# Target sequence (O15648 whole entry, looked up): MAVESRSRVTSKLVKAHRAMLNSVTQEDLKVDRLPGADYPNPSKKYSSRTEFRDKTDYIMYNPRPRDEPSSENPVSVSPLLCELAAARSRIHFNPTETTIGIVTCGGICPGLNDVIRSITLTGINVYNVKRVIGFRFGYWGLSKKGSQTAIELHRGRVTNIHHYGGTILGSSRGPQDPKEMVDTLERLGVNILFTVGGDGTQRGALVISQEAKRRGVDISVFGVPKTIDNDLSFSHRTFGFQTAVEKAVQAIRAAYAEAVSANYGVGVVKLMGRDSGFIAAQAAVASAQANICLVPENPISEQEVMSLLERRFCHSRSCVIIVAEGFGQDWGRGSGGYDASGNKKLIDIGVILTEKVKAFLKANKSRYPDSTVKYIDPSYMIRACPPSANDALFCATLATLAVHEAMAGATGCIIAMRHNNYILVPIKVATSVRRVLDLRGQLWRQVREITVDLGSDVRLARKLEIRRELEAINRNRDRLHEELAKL
#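 In TEA buffer at pH 8.0 with 5 mM MgCl2, enzyme (1.25 nM) converted F6P (0.5 mM) and ATP (0.1 mM) for 45 min at room temperature. ADP product was read by luciferase luminescence.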
# TDP1 block – qHTS Assay for Inhibitors of Tyrosyl-DNA Phosphodiesterase (TDP1); Tyrosyl-DNA phosphodiesterase 1 (Homo sapiens), Q9NUW8; recombinant TDP1, AlphaScreen DNA substrate cleavage; Potency, µM (top dose mostly 130 µM), for the others: at the highest dose activity change, negative = inhibition, hits mostly inhibitors; actives 0.28% (n = 350,000); further: on the % scale 0 is the no-effect control and ±100 the full control effect; nearly all actives have a fitted effect of over 40% in size
#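 Compounds were preincubated with Tdp1 (1 nM final) for 15 min at room temperature before substrate (15 nM final) started a 5 min reaction; beads (10 ug/ml final) were then added for 10 min before AlphaScreen detection.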
# Active calls of the source: *; ? = inconclusive; . = no result given; ! = not active in a repeat; [ ] = another dose, or the depositor's remark. Unless noted, the call rests on the fitted dose curve; in most records, active means well fitted curve in the direction sought with a large enough effect; inconclusive means small, poorly fitted or top-dose-only effect, or another doubt; inactive means no such curve, though single readings can be large; an effect the other way counts as inactive or inconclusive. Potency means the concentration at half of the fitted maximal effect.
SMILES,VDR inh,PLK1 PBD inh,ASM inhibitor,Pin1 inhibitor,Tb PFK block,TDP1 block
COc1cccc(CNC(=O)CSC2=Nc3ccccc3N=C(c3ccc(F)cc3)C2)c1,6.6%,.,.,-8.4%,.,3.0%
CN(C)Cc1ccccc1-c1cc(N(C)Cc2ccco2)ncn1,-2.3%,.,.,.,.,.
Cc1ccc(NC(=O)/C(C#N)=C(\N)C(Cl)(Cl)Cl)nc1,?,23.8µM*,10.7%,?,0.8%,4.9%
CN(C)S(=O)(=O)c1ccc(NCC2COc3ccccc3O2)c([N+](=O)[O-])c1 (stereo unspecified),?,29.9µM*,-26.4%,13.4%,-6.8%,0.6%
O=c1[nH]c2ccccc2c(O)c1-c1ccccc1[N+](=O)[O-],-13.3%,23.8µM*,-0.3%,-3.2%,0.1%,1.2%
COc1cccc(-n2c(C)nc3c(cnn3-c3ccc(Cl)cc3)c2=O)c1,-4.1%,21.2µM*,3.0%,2.4%,-0.8%,4.4%
CCOc1ccccc1-c1nnc2n1N=C(c1cccc(OC)c1)CS2,.,.,.,0.2%,.,13.8%
CCOC(=O)C1CCN(C(=S)Nc2ccc(C)cc2)CC1,-12.4%,-2.7%,4.4%,-5.3%,-0.6%,1.2%
COc1ccc(NC(=O)c2ccc3c(=O)n4nc(Nc5cccc(Cl)c5C)sc4nc3c2)cc1,-1.8%,.,.,2.1%,.,5.6%
CC(/C=C1\SC(=Nc2cccnc2)NC1=O)=C\c1ccccc1,-21.5%,26.7µM*,-3.6%,42.7%,-11.9%,0.0%
CC1CCc2c(sc(NC(=O)CCCn3cnc([N+](=O)[O-])n3)c2C(N)=O)C1 (stereo unspecified),-13.7%,-3.6%,-0.4%,-0.8%,1.8%,4.2%
COC(=O)CSc1ccccc1C(=O)OC,-4.9%,-2.4%,168.0%,0.7%,-9.4%,2.3%
CN(C)c1nc(NCc2ccccc2)nc(N/N=C/c2cccc(Br)c2)n1,?,11.9µM*,-26.3%,1.0%,-0.4%,3.6%
CCOc1ccc(-n2c(=O)c3c(C)c(C)sc3n(CC(=O)c3ccccc3)c2=O)cc1,9.2%,.,.,52.8%,.,-2.9%
O=C(COc1ccc2c(c1)CCC2)NCc1ccc(Cl)cc1,-26.7%,29.9µM*,0.1%,4.2%,-1.9%,-0.6%
O=C(C(=O)N1CCN(c2cccc(Cl)c2)CC1)N1CCCCC1,2.4%,-16.8%,4.4%,-0.2%,-9.1%,0.0%
COc1ccc(C(=O)CC2(O)C(=O)N(CCc3ccccc3)c3ccc(Br)cc32)cc1OC (stereo unspecified),-11.3%,.,.,-0.2%,.,.
CCCOC(=S)N/C(=N\S(=O)(=O)c1ccccc1)c1ccccc1,-13.9%,28.2µM*,1.3%,5.3%,-18.2%,0.0%
Nc1ccc(Sc2ccccc2)nc1,-12.5%,-3.7%,4.7%,1.0%,.,.
O=S(=O)(c1ccc2c(c1)CCCC2)N1CCN(c2nc(-c3ccccc3)nc3ccccc23)CC1,-1.5%,.,.,5.1%,.,0.1%
O=C(NC1CCCCC1)Oc1ccccc1,-8.7%,-3.7%,0.8%,-4.4%,2.8%,0.0%
OCC1OC(n2cnc3c(=S)nc[nH]c32)C(O)C1O (stereo unspecified),-13.6%,.,.,-1.5%,.,-4.3%
N=c1c2c(ccn1-c1ccccc1)Oc1ccc3ccccc3c1C2c1ccccc1 (stereo unspecified),.,.,.,41.5%,.,.
COc1ccc(NC(=O)c2ccc(COc3ccccc3OC)o2)cc1OC,-15.8%,29.9µM*,-2.2%,-2.6%,-3.8%,-1.1%
O=[N+]([O-])c1cc2c(cc1CN1CCN(c3ccccc3F)CC1)OCO2,-10.8%,-2.8%,-1.3%,-1.2%,-4.0%,.
SMILES,VDR inh,PLK1 PBD inh,ASM inhibitor,Pin1 inhibitor,Tb PFK block,TDP1 block
CN1C(=O)NC2(O)C(=O)c3ccccc3C12O (stereo unspecified),?,2.67µM*,1.6%,2.3%,-0.8%,1.9%[56.1 µM]
O=c1cc(CN2CCN(C/C=C/c3ccccc3)CC2)c2cc(O)c(-c3ccccc3)cc2o1,?,-3.7%,56.0%,-9.4%,1.6%,2.5%
CCOC(=O)CNC(=O)O[C@@H]1C(=O)c2cc(Br)ccc2O[C@H]1c1ccc2c(c1)OCO2,-2.0%,.,.,.,.,8.7%
CC(=O)c1c(C)[nH]c(C(=O)CSc2nnc(-c3cccs3)n2Cc2ccccc2)c1C,?,16.8µM*,-9.9%,21.3%,4.6%,-5.9%
CCOC(=O)c1c(NC(=O)OC)sc2c1CCC2,-10.8%,-5.0%,-6.6%,-6.7%,-3.9%,6.5%
O=C1/C(=C/c2cccnc2)Oc2cc(OS(=O)(=O)c3ccccc3)ccc21,50.1µM*,-21.4%,-18.2%,6.8%,-0.6%,11.7%
O=[N+]([O-])c1ccc(Cl)cc1C=NNc1ccccn1,14.3%,-0.4%,-13.9%,0.1%,.,.
O=S(=O)(Nc1nc2ccccc2nc1N1CCc2ccccc2C1)c1ccc(Br)cc1,-6.0%,?,84.0%,?,3.1%,-2.8%
COc1ccc(C)cc1NC(=O)C(OC(=O)CNC(=O)c1ccccc1)c1ccccc1 (stereo unspecified),.,.,.,-1.3%,.,126µM*
CCc1ccc(C(C)NC(=O)c2cccs2)cc1 (stereo unspecified),-2.5%,3.0%,0.2%,29.3%,.,.
CC(=O)Nc1ccc(C(=O)Nc2nc(-c3cccnc3)cs2)cc1,?,13.4µM*,1.8%,?,7.9%,70.8µM*
COc1ccc(NC(=O)COC(=O)CCC2CCCC2)c(OC)c1,7.9%,-9.5%,-2.5%,-6.2%,3.3%,-5.8%
C=CCn1c(SCc2nc3sc(C(=O)O)c(C)c3c(=O)[nH]2)nnc1-c1ccc(C(C)(C)C)cc1,-9.9%,-22.9%,16.3%,-13.6%,22.6%,20µM*
Cc1cccc(C)c1NC(=S)N/N=C1\CC2CC=CC12 (stereo unspecified),?,15µM*,-3.1%,3.9%,-1.9%,1.2%
CCN(c1ccccc1)c1nc(N)nc(C#N)n1,13.1%,.,.,1.4%,.,-0.2%
COc1ccc(/C=C/c2nc(C#N)c(N3CCCCC3)o2)cc1OC,18.5%,.,.,-12.7%,.,11.6%
O=C(CSc1ccc(Br)cc1)Nc1cccc(S(=O)(=O)N2CCOCC2)c1,?,5.97µM*,-9.7%,-1.7%,-4.4%,-11.6%
Cc1c2ccccc2nc2c(F)c(NCCO)c(F)c(F)c12,?,6.7µM*,-4.1%,?,0.0%,0.0%
